According to PubChem BioAssay AID1220 (Sanford-Burnham Center for Chemical Genomics, 2008):
Screen size: about 190,000 compounds; about 1,300 (0.68%) were called active. No stated cut-off is given here; in the data, active means inhibition above about 50%; inactive means the rest. The sample as a whole holds a higher share of actives than the screen did.

molecular target: Mannose-6-phosphate isomerase (Homo sapiens) (UniProt P34949); experiment: MPI inhibition at elevated mannose 6-phosphate – biochemical, fluorescence intensity, high mannose 6-phosphate, primary screen (AID 1220); settings: recombinant PMI enzyme, coupled fluorescence intensity; at 20 µM; hits give high values
Sequence (P34949 whole entry, looked up): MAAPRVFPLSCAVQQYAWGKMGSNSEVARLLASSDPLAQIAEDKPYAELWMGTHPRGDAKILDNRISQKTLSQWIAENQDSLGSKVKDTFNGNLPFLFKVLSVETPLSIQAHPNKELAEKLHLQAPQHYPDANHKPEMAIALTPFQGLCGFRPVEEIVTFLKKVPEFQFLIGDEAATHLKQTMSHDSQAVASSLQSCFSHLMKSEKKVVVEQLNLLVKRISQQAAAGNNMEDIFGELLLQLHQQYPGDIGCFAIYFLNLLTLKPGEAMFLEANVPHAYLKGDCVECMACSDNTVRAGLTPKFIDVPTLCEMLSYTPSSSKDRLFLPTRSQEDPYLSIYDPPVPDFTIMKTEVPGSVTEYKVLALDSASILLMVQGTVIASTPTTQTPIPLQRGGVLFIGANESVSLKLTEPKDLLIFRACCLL

inhibition, active:
Nc1cc(N)c(OCC(F)(F)F)cc1OCC(F)(F)F 55.8%, CC1(C)CC(=O)C(C=Nc2cccnc2/N=C/C2=C(O)CC(C)(C)CC2=O)=C(O)C1 58.8%, CCN(CC)c1ccc(N=Cc2c(C)[nH]c3ccccc23)cc1 69.7%, O=C(NCc1ccccc1)C1=C[C@H](c2csc3ccccc23)C[C@H](OCCCCO)O1 53.9%, CN(C)c1ccc(N=Cc2ccco2)cc1 63.2%, O=C(c1ccccc1)c1c2c(cc3sc4ccccc4[n+]13)-c1cccc3cccc-2c13 51.7%, O=C1c2ccccc2-n2c1nc1ccccc1c2=O 50.7%, N#Cc1c2ccc(O)cc2n2ccccc12 62.6%, CCCC(=O)NC(c1ccc(N(C)C)cc1)c1c(O)ccc2ccccc12 (stereo unspecified) 54.8%, CCn1cnc2cc(NCc3nc4ccccc4n3Cc3ccccc3)ccc21 50.6%, CCN1CCc2c(C#N)c(N3CCOCC3)nc(NCCO)c2C1 57.2%, CCCC1C2CN(C(C)C)CC=C2C(C#N)=C(N)C1(C#N)C#N (stereo unspecified) 60.7%, O=[N+]([O-])c1ccc(O)c(C=Nc2cccc3ncccc23)c1 52.5%, CN1CCN(Cc2c(O)ccc3cc(Br)ccc23)CC1 64.6%

inhibition, inactive:
CN=c1scc(-c2cccs2)n1/N=C/c1ccccc1O 14.7%, CCc1ccc2c(c1)CCCN2C(=O)c1ccccc1C(=O)O -10%, C/C(CC(=O)Nc1ccc(Cl)c(C(F)(F)F)c1)=N\NC(=O)c1cc2ccccc2cc1O -5.7%, CCOC(=O)c1c(CC(C)C)csc1N 34.4%, COc1ccc(CNc2ccc(C)c(C)c2)cc1 9.2%, CCc1nnc(N/N=C/c2ccccc2F)n1N 5.2%, COc1ccc(C(=O)Nc2cccc(C(C)=O)c2)cc1OC -4.1%, COc1ccc(C2C3=C(Nc4ncnn42)c2ccccc2CC3)cc1OC (stereo unspecified) 38.6%, COC(=O)c1ccncc1N 8.9%, Cc1ccccc1-n1c(=O)c2ccccc2n2cnnc12 1.1%, O=c1c(Cc2ccc(Cl)cc2Cl)c(O)ccn1CCCN1CCOCC1 -5.3%, Cc1ccc2nsnc2c1S(=O)(=O)N(Cc1cc2cccc(C)c2[nH]c1=O)CC1CCCO1 (stereo unspecified) 10.3%, COc1cccc(C=Nc2ccc(C)c(F)c2)c1O 15.7%, CC(=O)Nc1ccc2c(c1)C(=O)c1ccccc1C2=O -69.9%, O=C(c1cnn(-c2ccccc2)c1)c1ccc2ccccc2c1O 23.1%, O=C1/C(=C\c2ccco2)SC(=S)N1c1ccc(O)cc1 39.1%, CN(C)S(=O)(=O)c1ccc(NC(=O)N2CCOCC2)cc1 -1.8%, Cc1cc2nn(-c3cccc4ccccc34)nc2cc1NC(=O)c1cccs1 15.2%, Cc1ccccc1-n1c(SC/C(O)=C(\C#N)c2nc3ccccc3[nH]2)nnc1-c1ccncc1 20.6%, COC(=O)CN1C(=O)S/C(=C/c2ccc(N3CCCCC3)o2)C1=O 46%, CCCc1nc(SCC(=O)c2ccc(OC)cc2)c2c(=O)n(C)c(=O)n(C)c2n1 -2.5%, CC(C)(C)NC(=O)COC(=O)Cc1ccc(Cl)cc1 -0.9%, O=C(c1ccc2c3c(cccc13)CC2)C1CCCN(Cc2cccnc2)C1 (stereo unspecified) 11.4%, O=C(CNc1ccccc1)c1ccc([N+](=O)[O-])cc1 -90.7%, COC(=O)C1=C(C)NC2=C(C(=O)CCC2)C1c1cn(Cc2ccc(Br)cc2)nc1-c1ccccc1 (stereo unspecified) 13.4%, COc1ccc(NC(=O)CSc2cc(C)ccc2C)cn1 10.5%, COC(=O)c1ccc(CSc2ccc3nnc(-c4cccnc4)n3n2)o1 0.3%, COc1nnc(-c2ccc(N3CCCCC3)c(NC(C)=O)c2)c2ccccc12 -9.2%, COCCNC(=O)C1=NOC(Cn2cc(C#N)c(=O)n(C)c2=O)C1 (stereo unspecified) 5.3%, O=C(COC(=O)c1cc(=O)c2ccccc2o1)NC1CCCC1 30.5%, CCOC(=O)N1CCN(c2cc(=O)n(-c3ccccc3C)c(=O)[nH]2)CC1 -8%, COc1ccc(OCC(=O)Nc2ccc3c(c2)nc2n3CCSC2)cc1 7.8%, COc1ccc(/C=N/OCC(=O)Nc2ccc3c(c2)OCO3)c(OC)c1 10.9%, O=C1c2ccccc2C(=O)N1Cc1nc(-c2ccccc2)no1 -1.3%, CC(=O)OCCCNc1cc(Sc2ccc(C)cc2)c2nonc2c1[N+](=O)[O-] 45.7%, CCCCn1c(NCc2ccccc2NS(=O)(=O)c2ccc(C)cc2)nc2ccccc21 15.2%, CCN(C(=O)c1ccc(NC(C)=O)cc1)c1ccccc1C -3%, COc1ccc(Nc2nc(N)nc(CSc3nncn3C)n2)cc1 4.9%, CCOC(=O)c1c(C)cc(=O)oc1C 3.9%, O=C(c1ccc(Br)o1)N1CCN=C1SCc1cccnc1 2.2%, O=C(O)COc1ccccc1C(Nc1cccnc1)c1cc(Cl)c2cccnc2c1O (stereo unspecified) 32%, O=C(CN1CCOc2ccccc21)N1CCCC1 3.6%, CCOc1ccc(OCC)c(S(=O)(=O)NNC(=O)c2c(C)nc3ccccn23)c1 -3.5%, CCOC(=O)c1cnc2c(C#N)c(C)nn2c1-c1ccccc1 3.5%, O=c1cc(-c2ccccc2)c2ccccc2[nH]1 10%, CC(C)c1ccc(C2=C(O)c3ccccc3C(=O)C2=O)cc1 22.2%, O=C(CCN1C(=O)c2cccnc2C1=O)NC1CCCCCC1 9.7%, COc1ccccc1NC(=O)c1cnc2c(-c3ccccc3)c(C)nn2c1C 8.9%, Nc1ccc2[nH]ncc2c1 48.1%, COc1ccc(NS(=O)(=O)c2cccc(NC(=O)CCS(=O)(=O)c3ccccc3)c2)cc1 8.9%, COC1(NC(=O)c2ccccc2)C(C)=CC(=O)C=C1C 6.7%, COc1ccc(NC(=O)CC2C(=O)N(C)C(=S)N2CCc2ccccc2F)cc1 (stereo unspecified) 8.1%
